# Records with an inconclusive call do not appear. Where a call stands in place of a potency, no number is given. Active and inactive are the calls of the source. Unless noted, the call rests on the fitted dose curve; in most records, active means well fitted curve in the direction sought with a large enough effect in the repeat runs; inconclusive means weak or mixed curves; inactive means no such curve, though single readings can be large; an effect the other way counts as inactive or inconclusive.
# Tests used:
# [1] = qHTS assay for small molecule agonists of the p53 signaling pathway (AID 651631; calls by dose curve; further: nearly all actives have a fitted effect of over 15% in size)
# How it was run: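 Beta-lactamase reporter activity under p53 response elements was quantified in HCT-116 cells by FRET fluorescence, following 16 h incubation with test compounds at 37 °C and 2 h substrate development at room temperature.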
# [2] = qHTS assay for small molecules that induce genotoxicity in human embryonic kidney cells expressing luciferase-tagged ATAD5 (AID 651632); further: nearly all actives have a fitted effect of over 15% in size
# How it was run: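 HEK293T cells carrying a luciferase reporter tagged to ATAD5 were exposed to compound or DMSO vehicle for 16 hr at 37C, 5% CO2. Amplite was added, and after 30 min at room temperature luciferase activity was read as a marker of ATAD5 induction.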
# [3] = qHTS assay for small molecule agonists of the p53 signaling pathway - cell viability (AID 651633; calls by dose curve;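 further: p53RE-bla HCT reporter cells with a stable beta-lactamase p53 reporter; nearly all actives have a fitted effect of over 30% in size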)
# How it was run: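 Viability counter-read: CellTiter-Glo luminescence (30 min, room temperature) in the same p53RE-bla plates. These plates had been exposed to compounds for 16 h at 37 C.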
# [4] = qHTS assay for small molecules that induce genotoxicity in human embryonic kidney cells expressing luciferase-tagged ATAD5 - cell viability (AID 651634; calls by dose curve; further: nearly all actives have a fitted effect of over 25% in size)
# How it was run: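 HEK293T cells expressing luciferase-tagged ATAD5 were exposed to compound or DMSO for 15.5 hr at 37C, 5% CO2. Viability was then read as live-cell protease activity by CellTiter-Fluor fluorescence after 30 min at 37C.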
# [5] = qHTS assay for small molecule disruptors of the mitochondrial membrane potential - cell viability (AID 720634; calls by dose curve;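 further: human HepG2 liver cancer cells; nearly all actives have a fitted effect of over 20% in size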)
# How it was run: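 HepG2 cells seeded overnight at 37 C, then exposed to compound or DMSO for 1 hr at 37 C, 5% CO2. m-MPI dye added, then CellTiter-Glo for 30 min at room temperature; viability read as ATP luminescence.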
# [6] = qHTS assay for small molecule disruptors of the mitochondrial membrane potential (AID 720635); further: potency means the concentration at half of the fitted maximal effect
# How it was run: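 Mitochondrial membrane potential tracked with Mito-MPS dye, red aggregates (ex 540/em 590 nm) against green monomers (ex 490/em 535 nm). Compound treatment 1 hr at 37C, dye 30 min in HepG2.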
# [7] = qHTS assay to test for compound auto fluorescence at 590 nm (red) in HepG2 cells (AID 720674)
# How it was run: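 Red autofluorescence (Ex/Em 540/590 nm, Rose Bengal sodium equivalents) was measured in HepG2 cells, 2,000 per well in MEM plus 10% FBS, plated overnight at 37 C. Readings were taken 1 hr after adding 23 nL compound or DMSO, at 37 C and 5% CO2.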
# [8] = qHTS assay to test for compound auto fluorescence at 535 nm (green) in HepG2 cells (AID 720675)
# [9] = qHTS assay to test for compound auto fluorescence at 460 nm (blue) in HEK293 cells (AID 720678)
# How it was run: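 Blue-channel (Ex/Em 405/460 nm) intensity measured in HEK293 cultures after overnight compound exposure at 37C; signal expressed relative to triamterene. Cells plated 2,000 per well in 10% dialyzed FBS medium and allowed 4-5 hr to attach.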
# [10] = qHTS assay to test for compound auto fluorescence at 590 nm (red) in HEK293 cells (AID 720679)
# How it was run: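 Red-channel autofluorescence (Ex/Em 540/590 nm; Rose Bengal sodium reference) was measured after overnight 37C, 5% CO2 exposure of attached HEK293 cells, 2,000 per well in medium with 10% dialyzed FBS.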
# [11] = qHTS assay to test for compound auto fluorescence at 535 nm (green) in HEK293 cells (AID 720680)
# [12] = qHTS assay to test for compound auto fluorescence at 460 nm (blue) in HEK293 cell free culture (AID 720681)
# How it was run: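 Blue fluorescence (Ex 405/Em 460 nm, triamterene-equivalent) was read immediately after pin transfer of compound or DMSO into medium (DMEM, 10% FBS) without cells.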
# [13] = qHTS assay to test for compound auto fluorescence at 535 nm (green) in HEK293 cell free culture (AID 720682)
# How it was run: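 Each library compound, or DMSO control, is added by pintool to medium alone, comprising DMEM and 10% FBS. Emission at 535 nm following 485 nm excitation is quantified against fluorescein.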
# [14] = qHTS assay to test for compound auto fluorescence at 590 nm (red) in HEK293 cell free culture (AID 720683)
# How it was run: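 Red-channel autofluorescence of compounds in culture medium (DMEM, 10% FBS), no cells, measured at 540/590 nm. Rose Bengal sodium is the reference fluorophore for equivalence.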
# [15] = qHTS assay to test for compound auto fluorescence at 590 nm (red) in HepG2 cell free culture (AID 720684)
# How it was run: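 Plate contents were MEM with 10% FBS plus test compound or DMSO, no cells. Fluorescence was recorded with 540 nm excitation and 590 nm emission.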
# [16] = qHTS assay to test for compound auto fluorescence at 460 nm (blue) in HepG2 cell free culture (AID 720685)
# How it was run: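 Compound (23 nL) or DMSO pinned into cell-free MEM with 10% FBS; blue fluorescence read at 405/460 nm excitation/emission, expressed as auto-fluorescence equivalency to triamterene.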
# [17] = qHTS assay to test for compound auto fluorescence at 535 nm (green) in HepG2 cell free culture (AID 720686)
# [18] = qHTS assay to test for compound auto fluorescence at 460 nm (blue) in HepG2 cells (AID 720687)
# How it was run: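 Blue-channel autofluorescence (Ex/Em 405/460 nm, triamterene-equivalent) was measured after 1 hr compound exposure at 37 C, 5% CO2. Cells were HepG2, plated overnight at 37 C in MEM plus 10% FBS.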
# [19] = molecular target: Glucocorticoid receptor (Homo sapiens) (UniProt P04150); test: qHTS assay to identify small molecule agonists of the glucocorticoid receptor (GR) signaling pathway (AID 720691; active means well fitted activation curve with a large enough effect in the signal ratio in the repeat runs, not every such curve was filed as active; the % refers to the signal ratio); details: GR-bla HeLa, beta-lactamase reporter ratio, 18 h; activation: at 62.4 µM (top of the series)
# How it was run: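 GR-bla HeLa cells (beta-lactamase reporter under glucocorticoid response element) were plated 4 h at 37 C/5% CO2, given compounds in DMSO, and incubated 18 h at 37 C. LiveBLAzer B/G FRET substrate was added for 2 h at room temperature, then fluorescence intensity read.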
# [20] = molecular target: Glucocorticoid receptor (Homo sapiens) (UniProt P04150); test: qHTS assay to identify small molecule antagonists of the glucocorticoid receptor (GR) signaling pathway (AID 720692; active means well fitted inhibition curve with a large enough effect in the signal ratio in the repeat runs, not every such curve was filed as active; the % refers to the signal ratio)
# How it was run: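 GR-bla HeLa cells (beta-lactamase reporter under glucocorticoid response element) were pre-plated 4 h at 37 C, treated with compounds plus 5 nM dexamethasone (final) for 18 h, then read by LiveBLAzer B/G FRET fluorescence after 2 h.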
# Sequence of Glucocorticoid receptor (Homo sapiens) (P04150 whole entry, looked up): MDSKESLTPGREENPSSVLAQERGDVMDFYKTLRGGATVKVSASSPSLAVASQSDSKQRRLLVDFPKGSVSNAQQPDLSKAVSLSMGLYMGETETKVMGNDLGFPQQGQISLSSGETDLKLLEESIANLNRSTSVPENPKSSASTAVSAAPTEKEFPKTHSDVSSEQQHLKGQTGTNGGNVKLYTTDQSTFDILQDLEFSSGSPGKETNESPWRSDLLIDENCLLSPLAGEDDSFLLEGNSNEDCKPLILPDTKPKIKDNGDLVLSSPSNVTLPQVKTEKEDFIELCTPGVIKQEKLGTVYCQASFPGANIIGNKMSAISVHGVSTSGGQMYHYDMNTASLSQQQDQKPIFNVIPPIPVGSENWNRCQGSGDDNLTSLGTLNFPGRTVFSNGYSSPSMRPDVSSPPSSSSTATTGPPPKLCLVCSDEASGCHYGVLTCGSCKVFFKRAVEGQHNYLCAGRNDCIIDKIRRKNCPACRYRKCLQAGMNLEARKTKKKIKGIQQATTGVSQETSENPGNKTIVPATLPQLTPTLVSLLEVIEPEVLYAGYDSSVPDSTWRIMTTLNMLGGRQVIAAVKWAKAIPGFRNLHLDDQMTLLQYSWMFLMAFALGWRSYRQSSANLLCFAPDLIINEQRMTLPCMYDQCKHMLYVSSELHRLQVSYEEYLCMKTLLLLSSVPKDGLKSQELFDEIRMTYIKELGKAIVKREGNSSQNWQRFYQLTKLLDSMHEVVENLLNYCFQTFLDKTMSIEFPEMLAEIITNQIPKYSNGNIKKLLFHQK
Structure (SMILES),Potency [1],Potency [2],Potency [3],Potency [4],Potency [5],Potency [6],outcome [7],Potency [8],Potency [9],outcome [10],outcome [11],Potency [12],outcome [13],outcome [14],outcome [15],Potency [16],Potency [17],Potency [18],Potency [19],Potency [20]
NCCCC[C@H](NC(=O)[C@@H]1CCCN1C(=O)[C@@H]1CSSC[C@H](N)C(=O)N[C@@H](Cc2ccc(O)cc2)C(=O)N[C@@H](Cc2ccccc2)C(=O)N[C@@H](CCC(N)=O)C(=O)N[C@@H](CC(N)=O)C(=O)N1)C(=O)NCC(N)=O,inactive,inactive,inactive,inactive,inactive,inactive,inactive,inactive,inactive,inactive,inactive,inactive,inactive,inactive,inactive,inactive,inactive,inactive,inactive,inactive
Cc1cnc(C(=O)O)c[n+]1[O-],inactive,inactive,inactive,inactive,inactive,inactive,inactive,inactive,inactive,inactive,inactive,inactive,inactive,inactive,inactive,inactive,inactive,inactive,–,–
CC12CCC(C[N+](C)(CCC[N+](C)(C)C)C1)C2(C)C (stereo unspecified),inactive,inactive,inactive,inactive,inactive,inactive,inactive,inactive,inactive,inactive,inactive,inactive,inactive,inactive,inactive,inactive,inactive,–,–,–
Cc1cccc(C)c1NC(=O)C1CCCCN1C (stereo unspecified),inactive,inactive,inactive,inactive,inactive,inactive,inactive,inactive,inactive,inactive,inactive,inactive,inactive,inactive,inactive,inactive,inactive,inactive,inactive,inactive
C[C@H](O)CN(C)C,inactive,inactive,inactive,inactive,inactive,inactive,inactive,inactive,inactive,inactive,inactive,inactive,inactive,inactive,inactive,inactive,inactive,inactive,–,–
CC(C)c1ncc([N+](=O)[O-])n1C,inactive,inactive,inactive,inactive,inactive,inactive,inactive,inactive,inactive,inactive,inactive,inactive,inactive,inactive,inactive,inactive,inactive,inactive,inactive,inactive
CN1C(C(=O)Nc2ccccn2)C(=O)c2sc(Cl)cc2S1(=O)=O (stereo unspecified),inactive,inactive,inactive,inactive,inactive,8.41 µM (active),inactive,inactive,inactive,inactive,inactive,inactive,inactive,inactive,inactive,inactive,inactive,inactive,–,–

# — PubChem BioAssay (Tox21)
